Laboratory results reported in PubChem BioAssay.
For some assays here: Measured potencies and affinities stand elsewhere. Activity calls are given as the source filed them.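 How the source made its calls, unless noted: active means earlier screen potentiator hit that boosts the TRPC4 ion channel at some dose, with a dose response; inactive means no potentiation, no dose response, or not a prior hit.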

How the values were obtained:
[1] = tested on: TRPC4 beta (transient receptor potential cation channel C4), mouse; experiment: TRPC4 cation channel opening, retest – cell-based, Fluo4 calcium, HEK293 TRPC4beta/mu-opioid, duplicates, 10 µM, confirmation (AID 2426;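 active means fluorescence ratio normalized to control raised more than 50% in primary screen plus both repeat runs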;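 on activation: percent rise of integrated ratio over buffer wells lacking compound which define 0%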); details: Fluo4 calcium fluorescence, at 10 µM; hits give high values
[2] = tested on: transient receptor potential cation channel C4 beta (TRPC4), mouse; experiment: TRPC4 cation channel opening, second retest – cell-based, second round, Fluo4, HEK293 TRPC4beta/mu-opioid, 1 µM, confirmation (AID 2461;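 active means primary screen active and over 50% activation in each of two duplicate runs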;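 on activation: 0% = wells without test compound as baseline of integrated fluorescence ratio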); details: Fluo4 calcium fluorescence, at 1 µM; hits give high values
[3] = tested on: TRPC4 (transient receptor potential cation channel C4 beta), mouse; experiment: potentiation of DAMGO EC20 TRPC4 response – cell-based, second round, Fluo-4, HEK293 TRPC4beta/mu-opioid, 1 µM, confirmation (AID 2554;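 active means primary screen hit whose fluorescence ratio, in both repeats, exceeds the weak agonist control mean by 3 SD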); details: DAMGO EC20, Fluo-4 calcium flux, at 1 µM; hits give high values
[4] = tested on: TRPC4 beta (transient receptor potential cation channel C4), mouse; experiment: potentiation of DAMGO EC20 TRPC4 response – cell-based, Fluo-4, HEK293 TRPC4beta/mu-opioid, confirmation (AID 2555;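 active means primary screen hit whose calcium fluorescence ratio, in both repeats, exceeds the weak agonist control mean by 3 SD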); details: DAMGO EC20, Fluo-4 calcium flux, at 10 µM; hits give high values
[5] = molecular target: Short transient receptor potential channel 4 (Mus musculus) (UniProt Q9QUQ5); experiment: blockers of DAMGO-evoked TRPC4 calcium flux – cell-based, Fluo4, HEK293 TRPC4beta/mu-opioid, confirmation (AID 2636;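 active means calcium signal cut by more than 3 SD below the full-agonist control yet still positive, in both repeats and the earlier primary screen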); details: at 10 µM; hits give high values
[6] = molecular target: Short transient receptor potential channel 4 (Mus musculus) (UniProt Q9QUQ5); experiment: blockers of DAMGO-evoked TRPC4 calcium flux – cell-based, second round, Fluo4, HEK293 TRPC4beta/mu-opioid, 1 µM, confirmation (AID 2637;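 active means calcium signal ratio cut to more than 3 SD under the fully stimulated control mean yet still positive, in both repeats and the primary screen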); details: at 1 µM; hits give high values
[7] = molecular target: Short transient receptor potential channel 4 (Mus musculus) (UniProt Q9QUQ5); experiment: potentiation of DAMGO-evoked TRPC4 calcium signal – cell-based, HEK293 TRPC4/mu-opioid, Fluo-4 calcium, EC20 DAMGO, dose response (AID 434941);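 further: calcium entry triggered by an EC20 dose of DAMGO at the co-expressed mu-opioid receptor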
[8] = molecular target: Short transient receptor potential channel 4 (Mus musculus) (UniProt Q9QUQ5); experiment: block of DAMGO-driven TRPC4 calcium entry – cell-based, HEK293 TRPC4/mu-opioid, Fluo-4 calcium, dose response (AID 434942;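 active means primary screen inhibitor hit that blocks the TRPC4 channel at some tested dose, yielding a dose curve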)
[9] = molecular target: Short transient receptor potential channel 6 (Mus musculus) (UniProt Q61143); experiment: TRPC6 blockade by TRPC4 inhibitor hits – cell-based, HEK293, membrane potential dye, duplicate, selectivity assay for TRPC4 inhibitor project, confirmation (AID 434948;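 active means active in primary screen and both duplicates, each dropping signal beyond three positive-control SD with fluorescence still positive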); details: HEK293 TRPC6, membrane potential dye fluorescence, at 10 µM, stimulated with maximal-effect acetylcholine; hits give high values
[10] = molecular target: Short transient receptor potential channel 6 (Mus musculus) (UniProt Q61143); experiment: TRPC6 opening by TRPC4 activator hits – cell-based, HEK293, membrane potential dye, duplicate, selectivity assay for TRPC4 activator project, confirmation (AID 434950;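 active means membrane potential signal rise above negative control mean plus 3 SD in both duplicates, also active in the earlier TRPC4 screen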;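 on activation: 0% = buffer only wells and 100% = acetylcholine maximal-effect wells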); details: HEK293 TRPC6, membrane potential fluorescence, at 10 µM; activation: hits give high values; outcome: activation
[11] = molecular target: Short transient receptor potential channel 6 (Mus musculus) (UniProt Q61143); experiment: positive modulators of mouse TRPC6 channel – HEK293 cells, membrane potential dye, duplicate, selectivity assay for TRPC4 potentiator project, confirmation (AID 434952;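 active means compound raising the membrane signal above positive-control mean plus 3 SD in both repeats, and a primary screen hit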); details: HEK293 TRPC6, membrane potential dye fluorescence, at 10 µM, maximal acetylcholine added after compound; hits give high values
[12] = molecular target: Short transient receptor potential channel 4 (Mus musculus) (UniProt Q9QUQ5); experiment: calcium flux activators in TRPC4/5HT1a cells, counter-screen for TRPC4 activator project, cell-based, second counter screen, HEK293 TRPC4/5HT1a, Fluo-4 (AID 434977;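 active means calcium signal rise above buffer-control mean plus 5 SD in both duplicates, and also a hit in the primary screen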;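 on activation: plate controls were assay buffer for no effect and maximal serotonin response for full effect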); details: Fluo-4 calcium flux, at 10 µM; hits give high values
[13] = serotonin-gated TRPC4 signal block – cell-based, second counter screen, HEK293 TRPC4/5HT1a, Fluo-4, counter-screen for TRPC4 inhibitor project, confirmation (AID 434978;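 active means primary screen active whose calcium signal fell more than 3 SD beyond the full-serotonin control mean in both duplicate plates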;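 further: serotonin given first at submaximal then at maximal dose after compound preincubation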); details: Fluo-4 calcium flux, at 10 µM, serotonin added to trigger calcium flux; hits give high values
[14] = tested on: TRPC4 (mouse), co-expressed with 5HT1a in HEK293; experiment: enhancement of serotonin-evoked TRPC4 response – cell-based, second counter screen, HEK293 TRPC4/5HT1a, Fluo-4, counter-screen for TRPC4 potentiator project, confirmation (AID 434979;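 active means signal rise over 3 SD above mean of control wells given weak agonist, in both repeats and first screen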); details: Fluo-4 calcium flux, at 10 µM, serotonin added at its EC20 dose; hits give high values
[15] = nonspecific calcium rise without TRPC4 – cell-based, HEK293 mu-opioid receptor line, counter-screen for TRPC4 activator project, confirmation (AID 449723;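 active means hit in primary screen, with calcium signal over 5 SD above buffer well mean in both duplicates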;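 further: counter screen cells carry the mu-opioid receptor alone and lack TRPC4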); details: HEK293 mu-opioid cells, Fluo-4 calcium fluorescence, at 10 µM; hits give high values
[16] = nonspecific potentiation of DAMGO calcium response – cell-based, HEK293 mu-opioid receptor line, counter-screen for TRPC4 allosteric potentiator project, confirmation (AID 449724;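 active means calcium signal rise more than 3 SD above the low-dose agonist control mean, in both duplicate plates and the primary screen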;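 further: HEK293 cells carrying mu-opioid receptor only with no TRPC4 channel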); details: HEK293 mu-opioid receptor cells, Fluo-4 calcium flux, at 10 µM, compound added before EC20 DAMGO stimulus; hits give high values

Sequence of Short transient receptor potential channel 4 (Mus musculus) (Q9QUQ5 whole entry, looked up): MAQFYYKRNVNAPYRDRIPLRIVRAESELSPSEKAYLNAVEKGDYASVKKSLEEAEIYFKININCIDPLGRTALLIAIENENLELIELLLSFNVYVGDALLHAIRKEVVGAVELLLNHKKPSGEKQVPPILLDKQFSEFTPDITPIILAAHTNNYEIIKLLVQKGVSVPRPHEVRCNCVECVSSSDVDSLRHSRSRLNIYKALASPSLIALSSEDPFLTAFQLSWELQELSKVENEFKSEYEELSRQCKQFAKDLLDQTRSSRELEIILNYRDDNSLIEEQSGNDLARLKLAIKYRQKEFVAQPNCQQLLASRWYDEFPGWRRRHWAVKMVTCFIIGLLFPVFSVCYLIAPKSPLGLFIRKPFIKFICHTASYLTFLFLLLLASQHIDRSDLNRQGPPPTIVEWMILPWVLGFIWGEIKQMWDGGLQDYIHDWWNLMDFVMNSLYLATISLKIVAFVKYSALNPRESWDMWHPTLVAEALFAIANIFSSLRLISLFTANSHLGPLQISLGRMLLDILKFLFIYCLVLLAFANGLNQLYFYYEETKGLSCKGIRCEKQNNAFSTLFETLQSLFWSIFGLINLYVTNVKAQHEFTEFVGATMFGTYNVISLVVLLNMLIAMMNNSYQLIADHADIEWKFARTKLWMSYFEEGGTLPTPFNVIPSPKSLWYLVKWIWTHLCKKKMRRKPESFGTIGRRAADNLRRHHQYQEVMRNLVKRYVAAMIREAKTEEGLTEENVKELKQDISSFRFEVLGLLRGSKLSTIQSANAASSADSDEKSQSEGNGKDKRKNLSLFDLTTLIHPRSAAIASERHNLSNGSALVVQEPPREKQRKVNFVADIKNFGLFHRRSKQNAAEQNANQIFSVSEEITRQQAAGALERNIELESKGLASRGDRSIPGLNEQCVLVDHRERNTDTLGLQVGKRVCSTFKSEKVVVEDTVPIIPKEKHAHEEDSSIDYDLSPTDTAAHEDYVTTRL
Sequence of Short transient receptor potential channel 6 (Mus musculus) (Q61143 whole entry, looked up): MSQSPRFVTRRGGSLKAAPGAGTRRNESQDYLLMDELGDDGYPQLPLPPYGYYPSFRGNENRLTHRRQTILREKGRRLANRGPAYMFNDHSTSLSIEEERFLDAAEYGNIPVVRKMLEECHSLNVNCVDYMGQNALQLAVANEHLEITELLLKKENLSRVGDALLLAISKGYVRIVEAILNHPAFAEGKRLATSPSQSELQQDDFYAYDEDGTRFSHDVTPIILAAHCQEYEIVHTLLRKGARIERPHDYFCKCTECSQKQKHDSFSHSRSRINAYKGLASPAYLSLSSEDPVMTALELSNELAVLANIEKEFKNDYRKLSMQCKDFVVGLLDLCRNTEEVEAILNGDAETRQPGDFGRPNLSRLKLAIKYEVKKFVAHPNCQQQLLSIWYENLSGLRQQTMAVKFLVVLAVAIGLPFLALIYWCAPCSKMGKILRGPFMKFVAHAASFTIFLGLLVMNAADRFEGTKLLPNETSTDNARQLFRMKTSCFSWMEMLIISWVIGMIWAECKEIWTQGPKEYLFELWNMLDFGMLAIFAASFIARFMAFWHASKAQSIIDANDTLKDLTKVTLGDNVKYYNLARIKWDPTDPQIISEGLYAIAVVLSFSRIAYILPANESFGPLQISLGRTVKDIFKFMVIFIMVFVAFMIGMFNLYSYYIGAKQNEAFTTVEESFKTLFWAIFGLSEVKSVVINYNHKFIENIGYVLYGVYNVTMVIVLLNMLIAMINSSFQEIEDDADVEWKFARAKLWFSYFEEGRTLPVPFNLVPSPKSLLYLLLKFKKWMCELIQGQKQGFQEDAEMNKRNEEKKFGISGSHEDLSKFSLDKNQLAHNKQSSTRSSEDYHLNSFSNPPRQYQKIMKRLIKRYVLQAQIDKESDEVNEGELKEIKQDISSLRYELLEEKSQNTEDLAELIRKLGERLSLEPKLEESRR

COc1ccc(CN2CCC(n3nccc3NC(=O)CCc3ccccc3)CC2)c(C)c1C
active: activation [1] 68% | activation [10] 72%
inactive: outcome [2] | outcome [3] | outcome [4] | outcome [5] | outcome [6] | outcome [7] | outcome [8] | outcome [9] | outcome [11] | outcome [12] | outcome [13] | outcome [14] | outcome [15] | outcome [16]

Cc1ccc(NC(=O)CNCC(c2ccccc2)N(C)C)cc1F (centres undefined)
inactive: outcome [2] | outcome [3] | outcome [4] | outcome [5] | outcome [6] | outcome [7] | outcome [8] | outcome [9] | outcome [11] | outcome [12] | outcome [13] | outcome [14] | outcome [15] | outcome [16]
active: activation [1] 95% | activation [10] 44%

CCOc1ncccc1C(=O)NCC(c1ccccc1)N(C)C (centres undefined)
active: activation [1] 155% | activation [10] 61%
inactive: outcome [2] | outcome [3] | outcome [4] | outcome [5] | outcome [6] | outcome [7] | outcome [8] | outcome [9] | outcome [11] | outcome [12] | outcome [13] | outcome [14] | outcome [15] | outcome [16]

Cc1ccccc1Cn1c(CN2CCc3ccccc3C2)nc2c1c(=O)n(C)c(=O)n2C
inactive: outcome [2] | outcome [5] | outcome [6] | outcome [7] | outcome [8] | outcome [9] | outcome [11] | outcome [12] | outcome [13] | outcome [15] | outcome [16]
active: activation [1] 163% | potentiation [3] 6% | potentiation [4] 46% | activation [10] 71% | potentiation [14] 88.5%

Cc1cc(C)cc(NC(=S)N2CCN(c3ncc(C(F)(F)F)cc3Cl)CC2)c1
inactive: outcome [2] | outcome [3] | outcome [4] | outcome [5] | outcome [6] | outcome [7] | outcome [8] | outcome [9] | outcome [11] | outcome [13] | outcome [14] | outcome [15] | outcome [16]
active: activation [1] 105% | activation [10] 25% | activation [12] 49.6%

CN1CCC(=O)N([C@H](CSc2ccc(Br)cc2)Cc2ccccc2)CC1
inactive: outcome [1] | outcome [2] | outcome [3] | outcome [4] | outcome [5] | outcome [6] | outcome [7] | outcome [8] | outcome [9] | outcome [11] | outcome [12] | outcome [13] | outcome [14] | outcome [15] | outcome [16]
active: activation [10] 33%

CC(C)(C)C(=O)NC(=S)NNC(=O)c1sc2ccccc2c1Cl
inactive: outcome [3] | outcome [4] | outcome [5] | outcome [6] | outcome [7] | outcome [8] | outcome [9] | outcome [11] | outcome [13] | outcome [14] | outcome [16]
active: activation [1] 323% | activation [2] 96% | activation [10] 36.5% | activation [12] 148% | activation [15] 136%

CCC(=O)N1CCc2cc(Br)cc(S(=O)(=O)NCCCN(CC)Cc3ccccc3)c21
active: activation [1] 126% | activation [2] 153% | activation [12] 55.5%
inactive: outcome [3] | outcome [4] | outcome [5] | outcome [6] | outcome [7] | outcome [8] | outcome [9] | outcome [10] | outcome [11] | outcome [13] | outcome [14] | outcome [15] | outcome [16]

COC(=O)c1ccc(N2CCN(C)CC2)c(NC(=O)c2cccs2)c1
inactive: outcome [2] | outcome [3] | outcome [4] | outcome [5] | outcome [6] | outcome [7] | outcome [8] | outcome [9] | outcome [10] | outcome [11] | outcome [13] | outcome [14] | outcome [16]
active: activation [1] 138% | activation [12] 52.7% | activation [15] 15.6%

CCOC(=O)C1(Cc2cccc(F)c2)CCN(Cc2cnn(CC)c2)CC1
inactive: outcome [3] | outcome [4] | outcome [5] | outcome [6] | outcome [7] | outcome [8] | outcome [9] | outcome [11] | outcome [12] | outcome [13] | outcome [14] | outcome [15] | outcome [16]
active: activation [1] 118% | activation [2] 92% | activation [10] 51.5%

COC(=O)c1cc(N2CCNCC2)nc2ccccc12
inactive: outcome [1] | outcome [2] | outcome [3] | outcome [5] | outcome [6] | outcome [7] | outcome [8] | outcome [9] | outcome [10] | outcome [11] | outcome [13] | outcome [15] | outcome [16]
active: potentiation [4] 47% | activation [12] 18.6% | potentiation [14] 13.8%

Cc1oc(-c2ccccc2Cl)nc1CS(=O)CC(=O)NCCCN1CC(C)CC(C)C1 (centres undefined)
active: activation [1] 78% | activation [2] 58% | activation [10] 31% | activation [12] 20.1%
inactive: outcome [3] | outcome [4] | outcome [5] | outcome [6] | outcome [7] | outcome [8] | outcome [9] | outcome [11] | outcome [13] | outcome [14] | outcome [15] | outcome [16]

Cc1csc2c(N3CCN(C(=O)Nc4ccc(Cl)c(Cl)c4)CC3)ncnc12
active: activation [1] 115% | activation [12] 40.3%
inactive: outcome [2] | outcome [3] | outcome [4] | outcome [5] | outcome [6] | outcome [7] | outcome [8] | outcome [9] | outcome [10] | outcome [11] | outcome [13] | outcome [14] | outcome [15] | outcome [16]

CN(C)CCCN(C(=O)c1ccc(S(=O)(=O)N2CCCCCC2)cc1)c1nc2c(F)cc(F)cc2s1
active: activation [1] 133%
inactive: outcome [2] | outcome [3] | outcome [4] | outcome [5] | outcome [6] | outcome [7] | outcome [8] | outcome [9] | outcome [10] | outcome [11] | outcome [12] | outcome [13] | outcome [14] | outcome [15] | outcome [16]
